In PubChem BioAssay (EPA / NIEHS):
Records with an inconclusive call do not appear. Active and inactive are the calls of the source. The calls were made as follows: active = hit-call score of the fitted dose curve at least 0.9, where 1 is the maximum; inconclusive = response in the unintended direction; inactive = score below 0.9.

target: Peroxisome proliferator-activated receptor gamma (Homo sapiens) (UniProt P37231); assay: OT_PPARg_PPARgSRC1_0480: Odyssey Thera (OT) 8-hour Protein-Complementation Assay for Peroxisome Proliferator-activated Receptor Gamma / SRC-1 Co-activator (AID 2283387);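 also: nuclear to cytoplasmic split Venus YFP fluorescence ratio reporting PPARg SRC-1 interaction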
Sequence (P37231 whole entry, looked up, the tested form may be a part): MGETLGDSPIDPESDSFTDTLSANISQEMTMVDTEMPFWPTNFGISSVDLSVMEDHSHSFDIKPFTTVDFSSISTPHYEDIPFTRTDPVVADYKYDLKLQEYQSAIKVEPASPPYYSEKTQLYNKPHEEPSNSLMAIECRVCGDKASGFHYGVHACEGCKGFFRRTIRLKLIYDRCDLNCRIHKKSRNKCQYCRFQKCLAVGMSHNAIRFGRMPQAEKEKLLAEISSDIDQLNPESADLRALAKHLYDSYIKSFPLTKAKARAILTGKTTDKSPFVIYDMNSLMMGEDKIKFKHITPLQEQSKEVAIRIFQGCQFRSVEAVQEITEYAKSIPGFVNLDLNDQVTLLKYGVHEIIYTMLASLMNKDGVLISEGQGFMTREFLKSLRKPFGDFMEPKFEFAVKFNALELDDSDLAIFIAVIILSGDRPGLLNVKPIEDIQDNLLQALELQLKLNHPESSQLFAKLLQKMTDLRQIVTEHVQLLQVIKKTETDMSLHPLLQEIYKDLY
Protocol: OT_PPARg_PPARgSRC1_0480 is a cell-based assay that uses HEK293T, a human kidney cell line, with measurements taken at 8 hours after chemical dosing in a 384-well plate.OT_PPARg_PPARgSRC1_0480 is one of one assay component(s) measured or calculated from the OT_PPARg_PPARgSRC1_0480 assay. It is designed to make measurements of protein fragment complementation, a form of binding reporter, as detected with fluorescence intensity signals by Protein-fragment Complementation technology.Data from the assay component OT_PPARg_PPARgSRC1_0480 was analyzed into 1 assay endpoint. This assay endpoint, OT_PPARg_PPARgSRC1_0480, was analyzed in the positive analysis fitting direction relative to DMSO as the negative control and baseline of activity. Using a type of binding reporter, measures of receptor for gain-of-signal activity can be used to understand the binding at the pathway-level as they relate to the gene PPARG. Furthermore, this assay endpoint can be referred to as a primary readout, because the performed assay has only produced 1 assay endpoint. To generalize the intended target to other relatable targets, this assay endpoint is annotated to the nuclear receptor intended target family, where the subfamily is non-steroidal.
The OT PPARg/SRC-1 assay assessed receptor-chemical interactions using a rapidly maturing, intensely fluorescent mutant of YFP known as Venus, rationally dissected into two separate fragments. The fragments were obtained as follows: first, fragments coding for YFP1 and YFP2 (corresponding to amino acid residues 1-158 and 159-239 of the full length YFP, respectively) were generated by oligonucleotide synthesis (Blue Heron Biotechnology), and then PCR mutagenesis was used to generate the mutant fragments IFP1 and IFP2. Fusion constructs were transfected into HEK293T cells with a (Gly4Ser)2 linker between the PPARg/SRC-1 and YFP fragment genes to facilitate complementation when interacting proteins bring fragments into close proximity. The construct is transiently transfected in HEK293T cells 48 hours prior to treatment with test compounds. Cells are seeded into optical quality 384-well poly-D-lysine coated plates in MEM alpha medium (Invitrogen) supplemented with 10 percent FBS (Gemini Bio-Products) 1 percent penicillin and 1 percent streptomycin, and grown in 37C incubator equilibrated to 5 percent CO2. Cells are allowed to adhere for 24 hours prior to treatment with compounds of interest or controls for 8 hours. Cells are fixed in 4 percent formaldehyde and stained with Draq5 (BioStatus) to identify cells and subcellular compartment boundaries prior to signal detection. 8 Images per well were acquired on an Evotec Opera at 2 wavelengths (488 and 635nm), and the ratio of fluorescence in the nucleus relative to fluorescence in the cytoplasm (N/C Ratio) in the 488nm channel was calculated for a minimum of 350 cells per image.

Question: How did the outcome turn out when `CCCCCCOC(=O)c1ccccc1` was run?
Answer: Its outcome is “inactive”.

Question: For `C(=C(c1ccccc1)c1ccccc1)c1ccccc1`, which outcome is on record?
Answer: The outcome was “inactive”.

Question: Which outcome does the source give for `Cc1ccc(S(=O)(=O)NCl)cc1` here?
Answer: Its outcome is “inactive”.

Question: How did the outcome turn out when `C#C[C@]1(O)CC[C@H]2[C@@H]3CCc4cc(OC)ccc4[C@H]3CC[C@@]21C` was run?
Answer: Its outcome is “inactive”.

Question: For `CNC(=S)NC`, which outcome is on record?
Answer: Its outcome is “inactive”.

Question: With `CCN(Cc1cccc(S(=O)(=O)O)c1)c1ccc(C(=C2C=CC(=[N+](CC)Cc3cccc(S(=O)(=O)O)c3)C=C2)c2ccc(O)cc2S(=O)(=O)[O-])cc1` as the molecule, how does the outcome read?
Answer: Its outcome is “inactive”.

Question: `CC/C=C\CCOC(C)=O` was tested. Which outcome did it give?
Answer: The outcome was “inactive”.

Question: `CCCCCCC(C)OC(=O)CCCCC(=O)OC(C)CCCCCC` (stereo unspecified) was tested. Which outcome did it give?
Answer: Its outcome is “inactive”.

Question: With `CCCCC(CC)COP(=O)(O)OCC(CC)CCCC` (stereo unspecified) as the molecule, how does the AC50 read?
Answer: The AC50 was 64.4 µM (active).

Question: Which outcome does the source give for `[Co]` here?
Answer: Its outcome is “inactive”.

Question: With `OC[C@@H](O)[C@@H](O)[C@H](O)[C@@H](O)CO` as the molecule, how does the outcome read?
Answer: Its outcome is “inactive”.

Question: `c1ccc(B(c2ccccc2)c2ccccc2)cc1` was tested. Which outcome did it give?
Answer: The outcome was “inactive”.

Question: `O=S(=O)(O)c1ccc2ccccc2c1` was tested. Which outcome did it give?
Answer: Its outcome is “inactive”.

Question: `CCCCOc1ccc(N)cc1` was tested. Which outcome did it give?
Answer: The outcome was “inactive”.

Question: Which outcome does the source give for `CC(C)OC(=O)c1ccccc1C(=O)OC(C)C` here?
Answer: The outcome was “inactive”.

Question: How did the outcome turn out when `Cc1cc(C)cc(O)c1` was run?
Answer: Its outcome is “inactive”.
